Screening results from PubChem BioAssay.
CYP2C19 activ = human CYP2C19 activators, primary screen, biochemical, luminescence | recombinant CYP2C19, luciferin-H EGE luminescence; active compounds read high; 0 = fully inhibited enzyme, 1 = untreated enzyme | activation factor at 5 µM | 96,000 tested, under 10 active | Cytochrome P450 2C19 (Homo sapiens), P33261;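 active means activation factor of at least 2 at 5 µM in the primary screen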;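 further: 0 = wells with 2.5 mM tranylcypromine and 1 = vehicle-only wells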
Target sequence (P33261 whole entry, looked up): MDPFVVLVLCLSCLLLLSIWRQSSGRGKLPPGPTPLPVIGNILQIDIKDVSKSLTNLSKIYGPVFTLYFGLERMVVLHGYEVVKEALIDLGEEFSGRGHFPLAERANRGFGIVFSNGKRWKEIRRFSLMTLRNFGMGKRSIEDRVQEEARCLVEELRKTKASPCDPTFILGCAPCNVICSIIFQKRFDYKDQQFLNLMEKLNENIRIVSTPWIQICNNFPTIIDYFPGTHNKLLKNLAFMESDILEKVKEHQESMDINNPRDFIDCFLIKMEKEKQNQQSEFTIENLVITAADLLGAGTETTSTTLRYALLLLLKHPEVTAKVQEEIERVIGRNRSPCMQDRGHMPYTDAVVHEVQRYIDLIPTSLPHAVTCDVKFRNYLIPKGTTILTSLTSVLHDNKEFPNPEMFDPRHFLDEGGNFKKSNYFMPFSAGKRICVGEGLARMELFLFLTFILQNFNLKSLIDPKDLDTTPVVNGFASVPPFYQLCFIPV
CYP2C9 inh = blockers of cytochrome P450 2C9 activity – biochemical, luminescence, ADME assay, primary screen | 96,000 tested, 20% active | CYP2C9 Supersomes, luciferin-H conversion | inhibition, % at 5 µM | AID 777, 2007;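 active means blocking of liver enzyme CYP2C9 beyond about 50% at 5 µM, limit read from the data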
PLAP act = PLAP enzyme activators, biochemical, luminescence, HTS. activation fold at 20 µM. Alkaline phosphatase, placental type (Homo sapiens), P05187. 96,000 tested, 1.2% active. purified PLAP enzyme, luminescent substrate read-out; active compounds read high; in the data active means activation fold above about 2
CYP2C9 act = human CYP2C9 activators, primary screen, biochemical, luminescence; 96,000 tested, 1.4% active; activation factor at 5 µM; recombinant CYP2C9, luciferin-H conversion; active compounds read high; factor 1 = untreated enzyme, 0 = blocked; AID 1024, 2008;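 active means activation factor of 2 or more for CYP2C9 at a 5 µM dose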;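 further: 0 = sulfaphenazole-blocked wells and 1 = vehicle-only wells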
CYP2C19 inhib = blockers of cytochrome P450 2C19 activity – biochemical, luminescence, ADME assay, primary screen; P33261; CYP2C19 Supersomes, luciferin-H EGE luminescence, 30 min; inhibition, % at 5 µM; 96,000 tested, 21% active;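 active means CYP2C19 inhibition above a set limit at 5 µM in the primary screen, cut at about 50% in these data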;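 further: plate controls were negative control wells for no effect and 2.5 mM tranylcypromine positive control for full effect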
* hit, by the source's call. This is a sample that favours compounds with a hit; in the whole collection about 31% have one here.

SMILES	CYP2C19 activ	CYP2C9 inh	PLAP act	CYP2C9 act	CYP2C19 inhib
CCC(C)NS(=O)(=O)c1ccc(OCC(=O)NCC2CCCO2)cc1 (stereo not drawn)	0.8	10.9	0.9	0.9	15.8
CCN(CC)c1ccc(-n2c(C)cc(C=O)c2C)cc1	0.2	31.4	0.8	0.7	82.6*
CCSc1nnc(NC(=O)CSc2nccn2-c2cccc(C)c2C)s1	0.7	69.9*	1.1	0.3	34.7
CS(=O)(=O)Nc1ccc(Br)cc1C(=O)c1ccccc1	0.1	87.7*	1.6	0.1	91.8*
COc1ccc2c(c1OC)C(=O)N(c1cccc(C)c1)C2=O	0.8	-211.2	0.9	3.1*	19.8
O=C(O)c1ccc(S(=O)(=O)Nc2ccc(F)c(Cl)c2)cc1	1	7.8	0.9	0.9	3.2
CCCCCn1c(SCC(=O)OC)nc2c1c(=O)[nH]c(=O)n2C	1	9.8	0.9	0.9	4.0
CCN(CC)C(=O)CSCc1cnn(-c2ccccc2)c1-n1cccc1	0.5	38.6	1.4	0.6	49.6
Cn1nnnc1SCC(=O)N1c2ccccc2Sc2ccc(Cl)cc21	0.3	35.6	0.9	0.6	74.7*
CSC1=C(C#N)C(c2cccs2)CC(=O)N1C (stereo not drawn)	0.8	-1.4	1.1	1	22.9
CC1(C)CC(=NO)CC(C)(C)N1	0.9	34.2	0.9	0.7	8.1
CCOC(=O)C1=C(C)Nc2nc(SC)nn2C1c1ccc(C(=O)OC)cc1 (stereo not drawn)	0.8	17.7	0.8	0.8	19.1
COc1cc2c(C(=O)N3CCCc4ccccc43)cn(C)c(=O)c2cc1OC	0.7	10.7	1.6	0.9	26.0
Cc1nc(C)n(CC(O)COc2ccc3cc(Br)ccc3c2)n1 (stereo not drawn)	0.6	-6.2	1.4	1.1	36.1
Cc1ccc(-c2csc(N(CCc3ccccc3)C(=O)COc3ccccc3)n2)cc1	0.4	98.5*	0.9	0	61.5*
Cc1ccc(-c2nn(-c3ccccc3)cc2C(=O)N2CCOCC2)cc1	0.5	71.4*	1.6	0.3	54.5*
Cc1[nH]nc2c1C(c1cccc(O)c1)C1=C(CC(C)(C)CC1=O)N2 (stereo not drawn)	1	32.4	1.5	0.7	-0.6
Nc1cc(Br)c(N)c(Br)c1	1	-8.6	0.9	1.1	-1.0
CCOc1ccccc1CNC(=O)CCN1C(=O)COc2ccccc21	0.3	-85.9	1.2	1.9	74.7*
O=C(CNS(=O)(=O)c1cccs1)N1CCc2ccccc2C1	0.5	-13.0	1	1.1	53.2*
Cc1nn(-c2ccc(Cl)cc2)c2sc(C(=O)N3CCN(C(=O)c4ccco4)CC3)cc12	1.1	-6.8	0.9	1.1	-13.8
CN(C)c1ccc(NC(=O)CN2CCC(N3CCCCC3)CC2)cc1	1.1	-20.1	1.1	1.2	-10.5
Cc1ccc(SCc2ccc(C(=O)NCc3ccncc3)cc2)cc1	0.2	99.2*	0.9	0	82.6*
O=C(NC(=S)Nc1ccc2oc(-c3cccnc3)nc2c1)c1cccc(Cl)c1	0.8	16.0	1	0.8	20.6
CCOC(=O)C1C(=O)OC(C)(C)C1C(C)C(=O)c1ccc(OC)cc1 (stereo not drawn)	0.9	5.0	1.2	0.9	5.7
SMILES	CYP2C19 activ	CYP2C9 inh	PLAP act	CYP2C9 act	CYP2C19 inhib
O=C(c1ccsc1)N1CCN(C(=O)c2cccs2)CC1	0.1	67.2*	0.9	0.3	94.7*
CN(C(=O)c1ccc(Cl)c(S(=O)(=O)N2CCOCC2)c1)c1ccccc1C(=O)O	1.1	6.8	1.1	0.9	-7.7
CCN=C(NCC)SC1CC(=O)N(c2ccccc2)C1=O (stereo not drawn)	0.1	-1.3	1.1	1	87.8*
NC(=O)c1c(NC(=O)c2ccco2)sc2c1CCC2	0.8	33.0	1	0.7	15.7
C=CCn1c(SCC2=C(C(=O)OCC)C(C)NC(=O)N2)nnc1C1CCCCC1 (stereo not drawn)	0.9	-9.2	1.1	1.1	13.0
CCC(CC)C(=O)NC12CC3CC(CC(C3)C1)C2	0.9	13.9	0.8	0.9	12.6
COc1ccc2nc(SCC(=O)Nc3ccc4c(c3)OCCO4)[nH]c2c1	0.6	80.9*	1.5	0.2	36.2
CN1C(=O)N2CN(C3CCCCC3)CN3C(=O)N(C)C1C23 (stereo not drawn)	1	-16.4	0.8	1.2	-4.8
CCNc1cc2oc(=O)c(CN3CCOCC3)c(C)c2cc1C	0.8	-226.6	2*	3.3*	21.7
Cn1c(OCc2ccc3c(c2)OCO3)nc2c1c(=O)n(Cc1ccc(Cl)c(Cl)c1)c(=O)n2C	0.6	80.1*	1.4	0.2	35.5
COc1ccc(OC)c(C2C(C#N)=C(N)Oc3cc(C)n(Cc4ccccn4)c(=O)c32)c1 (stereo not drawn)	1.1	7.7	1	0.9	-6.4
CC(O)c1cccc(NC2=CC(=O)CC(C)(C)C2)c1 (stereo not drawn)	0.7	21.0	0.9	0.8	29.0
c1ccc(-n2ncc3c(NCc4ccco4)ncnc32)cc1	0.5	58.9*	0.9	0.4	50.1*
CC(=O)c1ccc(-c2nc3c4ccccc4ccn3c2C(C)=O)o1	0.8	4.5	1	1	16.9
CCOC(=O)c1c(NC(=O)c2nn(CC)cc2Br)c(C#N)cn1-c1ccccc1	0.2	-2.1	1	1	75.4*
CC1(C)SC(=S)N(/N=C/c2ccccc2)C1N(O)C(=O)Nc1ccc([N+](=O)[O-])cc1 (stereo not drawn)	1.1	1.0	1	1	-10.4
CCCCn1c(=N)n(CC(O)COc2ccccc2)c2ccccc21 (stereo not drawn)	0.6	16.1	1.3	0.8	42.1
Cc1ccc(/C=N\NC(=O)c2csnn2)cc1	0.6	-2.9	1.1	1	35.6
COc1ccc(OC)c(S(=O)(=O)Nc2cccc(F)c2)c1	0.1	68.4*	1	0.3	89.4*
CCOC(=O)c1[nH]c2ccc(OC)cc2c1NC(=O)C(C)N1CCC2(CC1)OCCO2 (stereo not drawn)	0.3	71.3*	1.6	0.3	70.5*
CNC(=O)c1nc(C)n(-c2cc(Cl)cc(Cl)c2)n1	0.9	-3.9	1	1	6.0
CC(CCc1ccco1)NC(=O)Nc1cccc(F)c1 (stereo not drawn)	0.2	83.0*	1.3	0.2	83.6*
O=C(Nc1cc(C(F)(F)F)ccc1N1CCOCC1)c1ccc(Cl)nc1	0.2	37.0	1	0.6	75.9*
CC(Sc1nnc(-c2cccnc2)n1-c1ccccc1)C(=O)NCc1ccc2c(c1)OCO2 (stereo not drawn)	0.5	91.0*	0.9	0.1	45.8
